D1 allo mod = allosterically modulates the human D1 dopamine receptor; P21728; HEK293 D1, CRE-luciferase, dopamine EC30 potentiation; actives deviate in either direction; B-score at 10 µM; actives 5.9% (n = 58,000); AID 641;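 active means luminescence count or its row- and column-corrected plate score outside the 99.7% band of the plate's sample wells, on either side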
Target sequence (P21728 whole entry, looked up): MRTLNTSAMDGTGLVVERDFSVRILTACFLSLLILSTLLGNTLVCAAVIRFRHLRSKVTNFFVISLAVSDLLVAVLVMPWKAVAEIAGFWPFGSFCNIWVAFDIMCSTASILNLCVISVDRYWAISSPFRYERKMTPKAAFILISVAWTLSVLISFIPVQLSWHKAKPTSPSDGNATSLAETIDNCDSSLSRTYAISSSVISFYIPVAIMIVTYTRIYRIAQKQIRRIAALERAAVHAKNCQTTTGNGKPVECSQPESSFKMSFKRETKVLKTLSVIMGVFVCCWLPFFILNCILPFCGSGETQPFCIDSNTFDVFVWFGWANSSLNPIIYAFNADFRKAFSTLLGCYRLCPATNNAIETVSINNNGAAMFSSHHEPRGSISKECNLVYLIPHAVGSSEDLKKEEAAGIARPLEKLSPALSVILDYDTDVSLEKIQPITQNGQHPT
PostGolgi ctrl = yeast control strain growth, post-Golgi counter-screen. actives 5% (n = 98,000). efflux-deficient yeast background strain, growth absorbance A615, 16 h. inhibition, % at 10 µM
PLAP activator = activators of human placental alkaline phosphatase; P05187; purified PLAP enzyme, luminescent substrate read-out; hits give high values; activation fold at 20 µM; actives 1.2% (n = 96,000); AID 696; in the data active means activation fold above about 2
DAT uptake mod = changed human dopamine transporter uptake under cocaine IC80. Q01959. LLC-PK1 hDAT cells, [14C]-dopamine uptake with cocaine IC80; actives deviate in either direction. B-score at 10 µM. actives 1.3% (n = 110,000);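 active means Z score or B-score, a plate-position-corrected score, falls beyond the plate's 99.7% confidence bounds, in either direction; inactive means both scores lie inside the 99.7% bounds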;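 further: scored against the spread of the other compound wells on the same plate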
PostGolgi yeast = growth inhibition of a yeast mutant, post-Golgi transport screen | post-Golgi transport phenotypic cell assay | actives 0.9% (n = 98,000) | inhibition, % at 10 µM;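 further: yeast cells grown in 1536-well plates; yeast grown about 18 h at 30C before absorbance read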
Cav3 T inh = inhibitors of human Cav3.2 T-type calcium channel. actives 4% (n = 100,000). O95180. AID 449739. Cav3.2-expressing cells, Fluo-4 calcium fluorescence FDSS; hits give low values. B-score at 10 µM;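 active means single-dose well whose peak fluorescence ratio is a statistical outlier from its plate by either plate-standardised score or position-corrected B-score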
* hit, by the source's call; x = not tested or not shown. Shown are actives, neighbours in structure and some others; about 12% of the full set was active somewhere. Unless noted, no stated cut-off is given here; in the data, active means inhibition above about 30%; inactive means the rest.

SMILES	D1 allo mod	PostGolgi ctrl	PLAP activator	DAT uptake mod	PostGolgi yeast	Cav3 T inh
O=C(CCC1CCCC1)N1CCN(C(=O)COc2ccccc2)CC1	-1.58	5.6	1.4	0.0819	2.3	x
COc1ccc(Cn2c(SCc3cc(C)ccc3C)nc3cc(OC)c(OC)cc3c2=N)cc1	x	62.6*	1.2	-2.12	75.8*	-0.798
CCOC(=O)c1cc2occc2n1CC(=O)Nc1ccc(OC)cc1OC	-0.0768	13.1	1	-1.67	0.3	-2.28
O=C(CSc1nc2ccccc2o1)Nc1ccc(Cl)cc1	x	15.9	0.8	-0.0236	-12.8	0.271
O=C(CSc1nnnn1C1CCCCC1)N1c2ccccc2Sc2ccccc21	x	22.3	1.7	0.257	21.1	-6.04*
Cc1cc(C)n(-c2ccc(C(=O)OCC(=O)c3ccc(Br)s3)cc2)n1	-0.231	20.3	1.1	-0.123	-5.0	-1.85
COC(=O)CCn1nnc(-c2ccc(C(C)C)cc2)n1	-2.52*	9.5	1.5	0.00372	-10.0	-5.43*
COc1ccc(CN2CC[C@H]3C=CC[C@@H](C(=O)NCCc4ccccc4)[C@H]3C2=O)cc1OC	x	x	x	1.12	x	0.184
O=C(c1ccco1)N1CCN(C(c2ccccc2)c2nnnn2C2CCCC2)CC1 (stereo not drawn)	x	x	x	0.865	x	1.66
O=[n+]1c2c(n([O-])c3cc(F)c(N4CCCC4)cc31)CCC2	0.228	x	x	-0.234	x	x
CCN(CCCNC(=O)CNC(=O)Cn1cnc2ccccc2c1=O)c1cccc(C)c1	-0.531	-2.4	1.2	0.781	0.0	-3.9*
COc1ccc(-c2coc3cc(OC)cc(O)c3c2=O)cc1	x	0.0	1	-2.41*	-2.4	-2.1
CCOc1cccc(C(=O)NC(=S)Nc2ccc(N3CCCC3)cc2)c1	x	7.1	0.8	0.759*	-10.7	0.406
COC(=O)c1ccc(Cl)c(NC(=O)CN(c2ccc3c(c2)OCO3)S(C)(=O)=O)c1	-0.453	-10.4	0.8	0.235	-2.1	-0.522
O=C(c1ccccc1)N1CC(COc2ccccc2)OC(c2cccnc2)O1 (stereo not drawn)	-0.801	30.8*	1.4	-0.0249	47.8*	x
COc1ccc(-c2nc(CSCC(=O)N3CCC(C(N)=O)CC3)c(C)o2)cc1OC	0.709	-10.7	1.3	0.5	-5.3	x
CCOC(=O)c1sc(NC(=O)Nc2ccc(Cl)cc2)nc1C	x	3.0	1	-0.232	-6.8	0.112
CCOc1cccc(-c2nnc3sc(C4CCCCC4)nn23)c1	x	33.4*	1.1	1.87	-3.1	-3.44
Cc1ccc(CN(CC(=O)N/N=C/c2ccccc2[N+](=O)[O-])S(=O)(=O)c2ccc(C)cc2)cc1	x	10.6	1.5	-1.38	3.5	-3.98*
N#CC1=C(N)OC2=C(C(=O)CCC2)C1c1ccc(OC(=O)N2CCOCC2)cc1 (stereo not drawn)	0.0542	37.6*	1.4	0.723	-9.3	0.637
CC(=O)c1cccc(NC(=O)N2CCCC2C(=O)NC2CCCCC2)c1 (stereo not drawn)	-0.293	-3.4	1	-1.46	-9.7	0.0305
CN(C)S(=O)(=O)N(CC(=O)Nc1ccc(F)c(F)c1)c1ccccc1	x	0.0	0.8	-0.918	-7.1	-0.851
CCn1c(COc2cccc3ccccc23)nnc1SCC(N)=O	0.883	6.2	1	-0.419	-5.2	-0.0901
Cc1nc(N2CCN(C(=O)COc3ccccc3)CC2)c2c(C)c(C)sc2n1	x	14.4	1.7	3.21	12.9	-3.95*
O=C(/C=C/c1ccccc1)NCCSc1ccc(Cl)cc1	x	7.2	0.8	-0.0155	1.4	-4.25*
SMILES	D1 allo mod	PostGolgi ctrl	PLAP activator	DAT uptake mod	PostGolgi yeast	Cav3 T inh
C=CCNC(=O)c1onc(CSc2ccc(F)cc2)c1C(=O)NCCOC	x	45.5*	1.1	0.474	-0.5	1.49
CCC(C)N1CC(C(=O)O)CC1=O (stereo not drawn)	x	9.5	0.8	0.485	-2.2	0.695
c1ccc(CC2CCN(c3nnnn3-c3ccccc3)CC2)cc1	1.58	31.5*	1	x	3.7	x
COc1ccccc1CN(Cc1cc2cc(C)ccc2[nH]c1=O)Cc1nnnn1Cc1ccco1	-0.965	11.1	1.6	-0.0218	-0.5	-4.43*
COc1ccc(-n2c(SCCC(=O)O)nnc2-c2ccncc2)cc1	-1.24	6.5	1.2	0.00185	1.4	0.504
CCC(C)NC(=O)c1ccccc1NC(=O)CN1C(=O)c2ccccc2S1(=O)=O (stereo not drawn)	-0.954	3.2	1.2	0.459	-4.0	1.16
O=[n+]1c2c(n([O-])c3cc(F)c(N4CCCC4)cc31)CCCC2	-0.712	16.6	0.7	-1.67	2.9	-7.27*
CCOC(=O)CSc1nc2cc(OCC)ccc2cc1C#N	2.28	10.5	1	-0.683	14.2	-0.456
Cc1ccc(-c2cc(C(=O)Nc3ccc4c(c3)OCCO4)c3ccccc3n2)cc1	x	15.0	1.3	2.12	-4.9	-0.464
CCn1cnc2sc(C(=O)N3CCN(Cc4ccc5c(c4)OCO5)CC3)c(C)c2c1=O	x	14.9	1.2	x	0.5	x
Cc1c(C(=O)Nc2ccncc2)sc2nc(-c3ccccc3)cn12	-4.51*	3.5	1	-0.01	5.3	0.325
CCOC(=O)C1CCN(CC(O)COc2ccc(C(C)=O)cc2)CC1 (stereo not drawn)	-0.304	-1.1	1.5	-0.0784	0.2	0.671
O=C(Nc1nnc(C2CCCCC2)s1)c1ccco1	0.0178	24.9	1.1	-1.74*	-0.5	-0.367
CCOC(=O)C1CCN(CC(O)COc2ccc(C(C)(C)CC)cc2)CC1 (stereo not drawn)	x	79.1*	1.5	-0.958	86.8*	-1.53
Cc1ccc(N(CC(=O)NC2CCCC2)C(=O)c2c(C)noc2C)cc1C	x	-1.8	1.2	-0.13	5.8	0.816
CCN(CC)S(=O)(=O)c1cccc(-c2nnc(SCC(=O)c3cc(C)n(C)c3C)o2)c1	0.995	0.7	1.1	0.217	-2.2	-0.479
O=C(Cn1cnc2ccccc21)NC(c1ccccc1)c1ccccc1	x	11.5	1.1	-0.652	-0.5	-1.28
Cn1c(Cc2cccs2)nnc1SC/C=C/c1ccccc1	0.0882	52.2*	x	0.55	-2.2	-1.31
Cc1ccc(C2=Nc3ccccc3NC(C)(c3ccc(C)o3)C2)o1 (stereo not drawn)	0.155	55.3*	1.3	0.626	-10.9	-5.26*
COc1ccccc1N1CCN(CCC(=O)Nc2ccc3c(c2)OCO3)CC1	-2.18*	-0.1	1.5	-0.777	-5.2	-1.94
Cc1cc(C)cc(N(CC(=O)NCc2ccc3c(c2)OCO3)C(=O)CCC(=O)Nc2ccccn2)c1	0.939	1.3	0.9	0.245	4.4	-6.08*
CCSc1ncnc2c1sc1nc(-c3ccco3)c3c(c12)CC(C)(C)OC3	x	32.3*	1.1	x	14.2	x
COCCn1c(SCC(=O)c2ccc(F)cc2)nnc1C(C)C	0.0651	-0.7	1.4	-1.45	-7.6	-0.125
O=C1c2cccc(Cl)c2C(=O)c2c1cccc2N1CCCC1	x	x	x	-1.89	x	-2.8
COc1ccc(C/C(=N\O)c2ccc(OC)cc2)cc1	x	0.6	1	0.487	9.5	-2.24
CCCc1cc2c(cc1NC(=O)c1ccc(C)cc1)OCO2	x	13.7	1	0.879	4.3	-0.7
COc1ccc(-c2cc(C3CCN(c4ccc(C(C)=O)cc4[N+](=O)[O-])CC3)[nH]n2)cc1	x	37.1*	1.3	0.661	21.3	-1.53
